ERAP1 HTS inh = inhibitors of human ERAP1 aminopeptidase; Q9NZ08; recombinant ERAP1, Leu-AMC fluorescence, 60 min; inhibition, % at 10.7 µM; 0.15% of 340,000 active; AID 652197;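 active = mean replicate inhibition of at least 30%, or all replicates individually reaching that 30% level; inactive = mean below 30% and not every replicate reaching it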
FGF22 binding = shifts melting point of recombinant human FGF22. recombinant FGF22 thermal shift, SYPRO orange fluorescence; percent of sucrose octasulfate shift, DMSO zero. activity (Tm shift, normalised), % at 9.99 µM. Q9HCT0. 1.5% of 340,000 active;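 active = mean Tm shift, scaled 0 neutral to 100 positive control, at about 1.3% or above, every replicate too, limit read from the data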
SIRT5 block = inhibitors of human sirtuin-5 desuccinylase. Q9NXA8. Purified SirT5, succinyl-peptide AMC, trypsin-coupled fluorescence. inhibition, % at 15 µM. 1.1% of 330,000 active; in the data active = inhibition above about 15%
Target sequence (Q9NXA8 whole entry, looked up): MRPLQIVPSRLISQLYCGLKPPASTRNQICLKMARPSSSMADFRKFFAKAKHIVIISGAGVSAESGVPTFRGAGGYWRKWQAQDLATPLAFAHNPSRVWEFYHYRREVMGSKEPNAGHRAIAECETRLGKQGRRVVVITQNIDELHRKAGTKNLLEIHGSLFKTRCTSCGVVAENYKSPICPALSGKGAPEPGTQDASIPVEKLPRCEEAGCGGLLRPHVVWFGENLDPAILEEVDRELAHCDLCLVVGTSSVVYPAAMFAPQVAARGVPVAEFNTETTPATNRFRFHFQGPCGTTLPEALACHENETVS
CASP6 VEID inh = caspase-6 (human) enzyme inhibition. purified caspase-6, Z-VEID-R110 cleavage fluorescence. inhibition, % at 12.5 µM. 0.53% of 350,000 active. AID 686996;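 active = mean inhibition across replicates at least about 35%, with every replicate also reaching that limit, limit read from the data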
Target sequence (P55212 24-179 limits assumed): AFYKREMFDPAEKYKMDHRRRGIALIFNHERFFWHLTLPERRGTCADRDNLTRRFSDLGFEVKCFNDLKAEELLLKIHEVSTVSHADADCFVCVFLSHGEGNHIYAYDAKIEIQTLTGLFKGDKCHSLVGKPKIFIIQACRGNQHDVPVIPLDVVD
Target sequence (P55212 194-293 limits assumed): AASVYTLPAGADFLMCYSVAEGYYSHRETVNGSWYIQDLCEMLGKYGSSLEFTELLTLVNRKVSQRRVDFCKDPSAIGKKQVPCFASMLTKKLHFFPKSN
INS-1E GSIS act = GLuc luminescence reporter in INS-1E cells, primary screen for activators of glucose-dependent secretion of insulin | INS-1E GLuc reporter insulin secretion, 2-3 h | activation, % at 16.6 µM | 0.61% of 370,000 active;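 active = lowest replicate activation of at least 40%, so every replicate reaches that level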
Large screens that a line does not name were inactive. Sampled rows, rich in hits. Any-hit rate of the full collection: about 3.3%.

O=C(C[C@H]1CC[C@H]2[C@@H](COC[C@@H](O)CN2C(=O)Nc2ccc(Cl)cc2)O1)N1CCCCC1	none
OCc1c(Cl)nc2ccccn12	FGF22 binding 43
Cc1noc(C)c1S(=O)(=O)N(C)C[C@H]1Oc2c(NS(=O)(=O)c3cn(C)cn3)cccc2C(=O)N([C@@H](C)CO)C[C@@H]1C	none
CCOC(=O)N1CCN(Cc2c(NC(=O)c3ccco3)sc(C)c2C)CC1	FGF22 binding 44
CN(c1ccc(F)cc1)S(=O)(=O)c1ccc(Cl)c(C(=O)NCC2CCCO2)c1 (configuration not stated)	INS-1E GSIS act 43
CCCCn1c(N)c(N(CCOC)C(=O)c2cnc(C)cn2)c(=O)[nH]c1=O	ERAP1 HTS inh 49.4
C[C@H](NC(=O)C[C@H]1CC[C@H]2[C@H](COc3ccc(NC(=O)C4CCOCC4)cc3C(=O)N2C)O1)c1ccccc1	none
O=C1CNC[C@H]2[C@@H](c3ccc(C4=CCCC4)cc3)[C@H](CO)N12	SIRT5 block 21 (no result: FGF22 binding)
C[C@H]1CN([C@@H](C)CO)S(=O)(=O)c2ccc(C#CCN(C)C)cc2O[C@@H]1CN(C)Cc1ccc2c(c1)OCO2	none
C[C@@H]1CN([C@@H](C)CO)C(=O)Cc2cc(NC(=O)NC3CCCCC3)ccc2O[C@H]1CN(C)Cc1ccc(Cl)c(Cl)c1	none
CCOc1nc2ccccc2cc1C=O	FGF22 binding 43
COc1ccc2c3c(n(C)c2c1)[C@@H](CO)N(C(=O)C1CC1)CC31CCN(C(=O)C2CCOCC2)CC1	none
O=C(C[C@@H]1CC[C@@H]2NC[C@H](O)COC[C@H]2O1)NCCN1CCCC1	none (no result: FGF22 binding)
CCC12CN3CC(CC)(CN(C1)C3c1ccc([N+](=O)[O-])o1)C2=O (configuration not stated)	FGF22 binding 43
O=C(NNS(=O)(=O)c1ccc(F)cc1)c1ccccc1F	CASP6 VEID inh 46 (no result: INS-1E GSIS act)
CN(C)CCCCCCNC(=O)[C@@H]1C[C@@H]2C(=O)NCC(=O)N2[C@@H]1c1cccc(OCCO)c1	SIRT5 block 18 (no result: INS-1E GSIS act)
Cc1ccc(S(=O)(=O)Oc2ccc(/C=C3\C(=N)N4N=C(S(C)(=O)=O)SC4=NC3=O)cc2)cc1	CASP6 VEID inh 59
O=C(O)Cn1cnc2sc3c(c2c1=O)CCCC3	none
Cc1nc2cc(NC(=O)CS(=O)(=O)c3ccccc3)ccc2s1	none
COc1ccccc1NS(=O)(=O)c1ccc2[nH]c(=O)[nH]c2c1	none
Cc1cc([N+](=O)[O-])nn1CCCC(=O)NC(C)c1ccccc1 (configuration not stated)	SIRT5 block 38 (no result: INS-1E GSIS act)
C[C@H](CO)N1C[C@H](C)[C@H](CN(C)C(=O)Nc2ccc(F)cc2)Oc2ncc(C#CC(C)(C)O)cc2C1=O	none
COc1cccc(OC)c1C(=O)OCC(=O)NCC(C)C	INS-1E GSIS act 42.6
CO[C@H]1CN(C)C(=O)c2ccc(NC(=O)C3CC3)cc2OC[C@H](C)N(Cc2ccc(F)cc2)C[C@@H]1C	none
CCCNC(=O)C[C@H]1CC[C@H]2[C@H](COc3ccc(NS(=O)(=O)c4ccccc4C)cc3C(=O)N2C)O1	none (no result: FGF22 binding)
CN(C)CCCN(C(=O)CCc1ccccc1)c1nc2c(F)cccc2s1	none (no result: ERAP1 HTS inh, FGF22 binding, SIRT5 block, CASP6 VEID inh)
FCCCOc1ccc(-c2ccnc3ncnn23)cc1	none
Cc1nnn(-c2nonc2N)c1C(=O)N/N=C/c1cccc2ccccc12	INS-1E GSIS act 85.8 (no result: ERAP1 HTS inh, FGF22 binding, SIRT5 block, CASP6 VEID inh)
CN1CCN(C2Cc3ccccc3Sc3cc(C(F)(F)F)ccc32)CC1 (configuration not stated)	INS-1E GSIS act 402
O=C(/C=C/c1ccc(S(=O)(=O)N2CCOCC2)cc1)NC(=S)Nc1ccc(Cl)cc1Cl	FGF22 binding 43
NC(=O)c1ccc(C(F)(F)F)cn1	SIRT5 block 32
CC(C)[C@H](NC(N)=O)C(=O)NNC(=O)COc1cccc(C(F)(F)F)c1	ERAP1 HTS inh 54
CCOC(=O)CSc1ccc(C(=O)Nc2ccc(OC)cc2)cn1	FGF22 binding 43
CS(=O)(=O)C1=NSC2=NC(=O)/C(=C\c3ccc(OS(=O)(=O)c4ccccc4)cc3)C(=N)N21	SIRT5 block 17
CN(C)c1cccc(-c2csc(N3CCC(C(N)=O)CC3)n2)c1	none (no result: INS-1E GSIS act)
O=C(c1ccccc1NS(=O)(=O)c1ccc([N+](=O)[O-])cc1[N+](=O)[O-])N1O[C@@H]2C=C[C@H]1C2	CASP6 VEID inh 37, INS-1E GSIS act 49 (no result: FGF22 binding)
C[C@H]1CN([C@@H](C)CO)C(=O)c2cc(-c3cccnc3)cnc2O[C@H]1CN(C)C(=O)C1CC1	none
O=C(/C=C/NNC(=O)c1ccc(Cl)cc1)c1ccccc1	FGF22 binding 44
CC12CN3CC(C)(CN(C1)C3c1ccc([N+](=O)[O-])o1)C2=O (configuration not stated)	FGF22 binding 44
CCCC12CN3CC(C)(CN(C1)C3c1ccc([N+](=O)[O-])o1)C2=O (configuration not stated)	none
O=C(Cc1ccncc1)NCC[C@@H]1CC[C@H](NC(=O)C2CCCC2)[C@H](CO)O1	none
CC(OC(=O)C1=Cc2ccccc2OC1)C(=O)NC1CCCC1 (configuration not stated)	none
CC(C)NC(=O)N(C)C[C@H]1Oc2cc(C#CC3CC3)ccc2S(=O)(=O)N([C@H](C)CO)C[C@H]1C	none
COCC(=O)Nc1ccc2c(c1)OC[C@H](C)N(Cc1ccccc1)C[C@@H](C)[C@H](OC)CN(C)C2=O	none
CCN(CC)C(=O)Cn1cc(C(=O)C(=O)N2CC=C(c3ccccc3)CC2)c2ccccc21	FGF22 binding 43
CC(=O)c1ccc(N=C2SCCCN2C(=O)C2CCCC2)cc1	FGF22 binding 43 (no result: INS-1E GSIS act)
C#CC[N+](C)(C)CCCCCCCCCC	none (no result: INS-1E GSIS act)
CN(C)S(=O)(=O)c1cccc(C(=O)OCC(=O)NCc2ccc3c(c2)OCO3)c1	FGF22 binding 43
CC(=O)Nc1ccc(N2C(=O)CSC2c2ccccc2)cc1 (configuration not stated)	none
C/C=C/c1ccc([C@H]2[C@@H](CO)N(C(=O)CC)[C@H]2CN(C)C(=O)NC(C)C)cc1	none (no result: FGF22 binding)
CCOc1ccc(CCNS(=O)(=O)c2cn(C)cn2)cc1OCC	SIRT5 block 33.1, INS-1E GSIS act 60.0
NCC[C@H]1CC[C@@H](NC(=O)C2CC2)[C@@H](CO)O1	none (no result: FGF22 binding)
Cc1cc(C)cc(Nc2cc(C)nc3nc(C)nn23)c1	SIRT5 block 15.8
O=C(COc1ccc2c(c1)OCO2)Nc1ccc(Cl)cn1	SIRT5 block 26
CC(=O)NC[C@@H]1[C@H](c2ccc(-c3ccccc3F)cc2)[C@@H](CO)N1C(=O)C1CC1	none
CCC(CO)Oc1cc(NC(=O)c2ccc(N)cc2)c2ncn(C(C)C)c2c1 (configuration not stated)	CASP6 VEID inh 38
CCOC(=O)C1=C(O)/C(=C/c2ccc(OCC(=O)O)c(OCC)c2)SC1=Nc1ccc(OC)cc1	CASP6 VEID inh 35 (no result: FGF22 binding, INS-1E GSIS act)
Cc1nn(CC(=O)N(C)C)c(=O)c2ccccc12	SIRT5 block 19 (no result: FGF22 binding)
CCCC[C@@H](O)C1=C(COc2ccccc2)C[C@H]2C(=O)N(Cc3ccccc3)C(=O)[C@H]2[C@H]1CO	none (no result: INS-1E GSIS act)
CCc1nn(CC(=O)NCCCN2CCOCC2)c(=O)c2cc3sccc3n12	none
CC(C)NC(=O)Nc1ccc2c(c1)CC(=O)N(C)C[C@@H](C)[C@@H](CN(C)C)O2	none (no result: ERAP1 HTS inh, FGF22 binding, SIRT5 block, CASP6 VEID inh)
COc1ccc(S(=O)(=O)n2cnc3cc(C)c(C)cc32)cc1C	none
